IL1B secr inh: qHTS for Inhibitors of Inflammasome Signaling: IL-1-beta AlphaLISA Primary Screen | THP-1 LPS/ATP IL-1B secretion, AlphaLISA, 16 h; stronger effect = lower value | activity change, % at 57.5 µM | 4.7% of 360,000 active; in the data active = activity change below about -50%; inconclusive = mostly about -30% to -49%; also: % is scaled to controls: 0 for no effect and ±100 for the full control effect
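Secreted IL-1B measured by AlphaLISA bead assay after 16 h compound exposure of THP-1 cells; compounds (final up to 57.5 uM) added 1 h before LPS (250 ng/mL) and ATP (1.25 mM) stimulation; lower signal means less secretion.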
HepG2 viability: qHTS for Inhibitors of TGF-b: Cytotox Counterscreen. 0.76% of 410,000 active. HepG2 CAGA-GFP viability, ATP luminescence, 18 h. AID 588856, 2011. Potency, µM (titrated, usually from 46.1 µM), for inactives: at the highest dose activity change, negative = cytotoxicity, actives largely listed as cytotoxic; also: potency is read from the fitted curve at half-maximal effect
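CellTiter-Glo luminescence gave cytotoxicity after 18 hours at 37 degrees C. The cells were HepG2 CAGA-GFP in 1% FBS DMEM, stimulated with 500 pg/mL TGF-beta after compound addition. %Activity was normalised to no-cell wells (complete cell-killing) and DMSO (no toxicity), and curves were fitted and classified.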
DT40 TDP1 no CPT: qHTS for Inhibitors of human tyrosyl-DNA phosphodiesterase 1 (TDP1): qHTS in cells in absence of CPT. DT40 Tdp1-/- hTDP1 cells, no CPT, ATP luminescence, 48 h. Potency, µM (top dose mostly 46.2 µM), inactives show top-dose activity change, negative = growth inhibition, hits mostly inhibitors. 15% of 420,000 active; also: potency is read from the fitted curve at half-maximal effect; % is scaled to controls: 0 for no effect and ±100 for the full control effect; nearly all actives have a fitted effect of over 55% in size
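Chicken DT40 Tdp1-/- cells stably complemented with human TDP1 were seeded at 400 cells/well with DMSO in place of 20 nM camptothecin. After compound pinning, cells grew at least 48 hr at 37 °C; viability read by CellTiter-Glo luminescence.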
TGFb SMAD3 inh: qHTS for Inhibitors of TGF-b. HepG2 CAGA-GFP TGF-b/SMAD3 reporter, GFP fluorescence, 18 h; TGF-beta stimulated, 500 pg/mL final. Potency, µM (top dose mostly 46.1 µM), without a hit: at the top dose activity, negative = inhibition, usual class: inhibitors. 1.2% of 410,000 active. AID 588855, 2011; also: potency is read from the fitted curve at half-maximal effect; % is scaled to controls: 0 for no effect and ±100 for the full control effect; nearly all actives have a fitted effect of over 65% in size
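GFP signal (ex488/em500-530) from TGF-beta-stimulated HEPG2 CAGA-GFP cells, 500 pg/mL final, 18 h at 37 degrees C in DMEM plus 1% FBS, normalized to unstimulated and DMSO-stimulated controls.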
DT40 TDP1 CPT: qHTS for Inhibitors of human tyrosyl-DNA phosphodiesterase 1 (TDP1): qHTS in cells in presence of CPT | chicken DT40 Tdp1-/-;hTDP1 cells + 20 nM CPT, ATP luminescence, 48 h | Potency, µM (titrated, usually from 46.2 µM), inactives show top-dose activity change, negative = growth inhibition, most hits filed as inhibitors | 12% of 420,000 active; also: potency is read from the fitted curve at half-maximal effect; % is scaled to controls: 0 for no effect and ±100 for the full control effect; nearly all actives have a fitted effect of over 55% in size
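Cell growth measured by CellTiter-Glo luminescence after a minimum 48 h, 37 C compound exposure with 20 nM CPT in Tdp1-knockout DT40 cells stably expressing hTDP1, seeded 400/well; qHTS titration format.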
TDP1 inh: qHTS Assay for Inhibitors of Tyrosyl-DNA Phosphodiesterase (TDP1). 0.28% of 350,000 active. AID 485290, 2010. recombinant TDP1, AlphaScreen DNA substrate cleavage. Potency, µM (doses to about 130 µM), for inactives: at the highest dose activity change, negative = inhibition, most hits filed as inhibitors; also: potency is read from the fitted curve at half-maximal effect; % is scaled to controls: 0 for no effect and ±100 for the full control effect; nearly all actives have a fitted effect of over 40% in size
Target sequence (Q9NUW8 whole entry, looked up): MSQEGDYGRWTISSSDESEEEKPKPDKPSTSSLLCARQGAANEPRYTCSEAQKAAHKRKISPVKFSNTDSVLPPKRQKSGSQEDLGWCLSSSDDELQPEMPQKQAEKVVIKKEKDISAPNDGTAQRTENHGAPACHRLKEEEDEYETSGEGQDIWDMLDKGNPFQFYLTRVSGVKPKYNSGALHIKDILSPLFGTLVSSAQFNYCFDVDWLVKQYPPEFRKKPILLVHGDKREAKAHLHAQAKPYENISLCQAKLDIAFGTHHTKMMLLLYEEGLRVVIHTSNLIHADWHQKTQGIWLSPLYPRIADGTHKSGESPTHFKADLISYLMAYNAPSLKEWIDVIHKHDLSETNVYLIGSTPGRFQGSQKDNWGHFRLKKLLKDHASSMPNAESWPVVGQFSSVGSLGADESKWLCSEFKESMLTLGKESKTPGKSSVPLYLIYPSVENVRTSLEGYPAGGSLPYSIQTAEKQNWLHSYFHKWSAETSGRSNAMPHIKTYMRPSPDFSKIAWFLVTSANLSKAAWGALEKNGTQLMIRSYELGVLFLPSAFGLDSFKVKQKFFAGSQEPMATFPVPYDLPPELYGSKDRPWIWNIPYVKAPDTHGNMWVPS
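Compounds were preincubated with Tdp1 (1 nM final) for 15 min at room temperature before substrate (15 nM final) started a 5 min reaction; beads (10 ug/ml final) were then added for 10 min before AlphaScreen detection.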
An asterisk follows results filed as active; ? = inconclusive; nt = no result given; [ ] = remark or other dose. An excerpt weighted towards active compounds, which were near 18% of everything screened. Unless noted, calls follow the shape of the dose curve; as a rule, active = well fitted curve in the direction sought with a large enough effect; inconclusive = small, poorly fitted or top-dose-only effect, or another doubt; inactive = no such curve, though single readings can be large; an effect the other way counts as inactive or inconclusive.

SMILES	IL1B secr inh	HepG2 viability	DT40 TDP1 no CPT	TGFb SMAD3 inh	DT40 TDP1 CPT	TDP1 inh
COc1cc(NC(=O)c2nnn(Cc3ccc(F)cc3)c2N)cc(OC)c1	nt	-3%	-25%	-31%	?	-7%
O=C1C2C3C=CC(C4CC34)C2C(=O)N1/N=C/c1ccc(-c2ccc(F)cc2[N+](=O)[O-])o1 (stereo not given)	?	-31%	23µM*	2%	?	7%
COc1ccc(OC(C)C(=O)N(C)Cc2nc(-c3ccccc3)no2)cc1 (stereo not given)	34	-17%	?	-14%	3%	nt
CCc1cc(=O)oc2c3c(cc(OCC(=O)NCc4ccccn4)c12)OC(C)(C)CC3	-22	-37%	?	-16%	23µM*	nt
COc1ccc(N2CCN(C(=O)c3cn(C4CCCCC4)c(=O)c4c3c3ccccc3n4C)CC2)cc1	nt	-86%	21µM*	?	23µM*	0%[12.3 µM]
CCOC(=O)c1ccc(Nc2c(-c3ccc(O)cc3)nc3nc[nH]n23)cc1	nt	1%	?	5%	?	8%
COc1cc(NS(=O)(=O)c2cccc([N+](=O)[O-])c2)c2ncccc2c1	nt	nt	nt	nt	nt	22%
CCc1ccc(CNC(=O)c2sc3ncnc(N(C)C4CCCCC4)c3c2C)cc1	nt	-4%	?	?	?	2%
CCc1ccc(NC(=O)CSc2ccc3nc(-c4ccc(OC)cc4)cn3n2)cc1	nt	3%	?	-16%	?	-5%
CCOC(=O)c1ccc(NC(=O)c2c(NCc3ccc(OC)c(OC)c3OC)sc3c2CCC(C)C3)cc1 (stereo not given)	nt	-16%	26µM*	?	?	10%
COc1ccc(OC)c(S(=O)(=O)N2CCCC2C(=O)N2CCc3ccccc3C2)c1 (stereo not given)	-8	-1%	23µM*	?	15µM*	nt
Cc1ccccc1NC(=O)CSc1nnc(-c2ccccn2)o1	11	-73%	-2%	1%	-10%	1%
COC(=O)C1=C(C)N(Cc2ccccc2)C(=NCc2ccc(OC)cc2)N[C@H]1c1cccc(F)c1	?	-107%	16µM*	?	15µM*	nt
Cc1cc(C(=O)COC(=O)C2=COCCO2)c(C)n1-c1ccccc1	5	14%	?	0%	?	7%
COc1ccccc1N1CCN(c2ccc([N+](=O)[O-])cc2Cl)CC1	0	-17%	12µM*	-24%	15µM*	-1%
Cc1ccc(Nc2nc(N)c3ccccc3n2)cc1Cl	-97*	-78%	?	?	15µM*	nt
Cc1cc(CN(C)C(=O)C2CCC(=O)N(CCc3cccc(F)c3)C2)on1 (stereo not given)	15	-4%	-4%	-29%	-11%	3%
COc1cccc(CNC(=O)COC(=O)c2ccc(N3CCCC3=O)cc2)c1	-12	8%	3%	-10%	6%	nt
CCN1CCCc2cc(CN(CCN3CCOCC3)C(=S)Nc3cccc(C)c3)ccc21	?	-18%	?	4%	16µM*	11%
COC(C[C@H]1O[C@H]1C(=O)COCc1ccccc1)OC	0	-7%	?	1%	?	1%
CCN(CC)S(=O)(=O)c1ccc(OCC(=O)NC(=O)c2ccccc2OC)c([N+](=O)[O-])c1	-2	-4%	-19%	-19%	-15%	-3%
Cc1ccc2[nH]c3c(c2c1)CCN(C)C3	?	-20%	-1%	13%	6%	4%
CN1C=C/C(=C\c2cc[n+](C)c3ccccc23)c2ccccc21	-71*	-49%	0.0082µM*	?	0.21µM*	7%
CN(c1ccccc1)S(=O)(=O)c1ccc(Cl)c(C(=O)Nc2nn[nH]n2)c1	12	-86%	2%	1%	4%	1%
CCCCn1c(=O)c2c(O)cc(=O)oc2c2ccccc21	42	-16%	?	17%	-2%	-2%
SMILES	IL1B secr inh	HepG2 viability	DT40 TDP1 no CPT	TGFb SMAD3 inh	DT40 TDP1 CPT	TDP1 inh
O=C1Nc2c(Cl)cccc2C1=O	104	-58%	23µM*	?	15µM*	nt
COc1cc(CC(=O)NC(c2ccccc2)c2ccccc2)cc(OC)c1OC	28	-32%	13µM*	?	15µM*	8%
COc1cccc(CN2CCN(C(=O)c3ccco3)CC2)c1	0	-89%	-6%	3%	-12%	5%
COC(=O)c1ccc(NC(=O)COc2ccccc2C(=O)Nc2ccccc2)cc1	nt	-5%	?	5%	?	nt
CCN1CCN(C(=O)C2CCN(S(=O)(=O)c3ccc(Br)cc3)CC2)CC1	-5	-20%	?	1%	2%	2%
CCNC(=O)c1c(NC(=O)c2nc(S(=O)(=O)CC)ncc2Cl)sc2c1CCCC2	nt	4µM*	0.73µM*	1.4µM*	-112%	6%
COc1ccc(-c2cc(=O)[nH]c(N3CCN(Cc4ccccc4)CC3)n2)cc1	-7	3%	?	-4%	?	nt
CCC1(c2ccccc2)NC(=O)N(Cc2ccc(C(=O)OC)cc2)C1=O (stereo not given)	14	1%	-24%	-13%	-3%	3%
O=C1N(Cc2ccc(F)cc2)CCN1c1ccc(F)cc1	-9	-7%	-1%	0%	0%	-3%
COc1ccc(/C=C/c2ccnc3ccccc23)cc1	nt	-32%	32µM*	?	11µM*	nt
CCn1c(CSc2nc3ccccc3s2)nc2ccccc21	-12	-17%	16µM*	?	?	5%
CCCCc1cc2c(cn1)=C(OC(=O)C1CCCC1)C(C)(OC(=O)CC)C(=O)C=2 (stereo not given)	nt	nt	nt	nt	nt	6%[21 µM]
CN1CCN(CCCNC(=O)c2ccc3c(c2)N(Cc2ccccc2)CCS3)CC1	-27	-40%	?	-14%	21µM*	4%
CCN1CCN(C(=O)c2ccc3c(c2)N(Cc2ccc(C)cc2)CCS3)CC1	-15	-26%	23µM*	-12%	21µM*	6%
O=C(C[C@@H]1C/C=C/CCCC(=O)O[C@H](c2ccccc2)CNC1=O)NCCO	10	0%	-1%	?	-7%	1%

Screens as filed in PubChem.
